This note sets out measurements from PubChem BioAssay AID493151 (Sanford-Burnham Center for Chemical Genomics, 2011).

In general, inhibition refers to the change of the read-out against control, counted positive when it falls.

Among all 1,400 compounds or so, about 860 (61%) were called active.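 Rule for the calls: active = inhibition reaching a set limit, 80% of the first screen's cutoff, at 20 µM in any replicate; inactive = the rest.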 So high a share suggests a set chosen from earlier hits. This excerpt belongs to a sample that is enriched for actives.

Sequence of DNA dC->dU-editing enzyme APOBEC-3A (Homo sapiens) (P31941 whole entry, looked up): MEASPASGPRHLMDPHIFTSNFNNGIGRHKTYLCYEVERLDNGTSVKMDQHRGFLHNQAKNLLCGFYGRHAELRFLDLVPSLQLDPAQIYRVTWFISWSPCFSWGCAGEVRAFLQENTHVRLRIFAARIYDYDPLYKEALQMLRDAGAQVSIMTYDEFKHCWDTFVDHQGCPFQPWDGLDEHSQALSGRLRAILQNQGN

The assay concerns the target DNA dC->dU-editing enzyme APOBEC-3A (Homo sapiens) (UniProt P31941). The assay can be described thus: APOBEC3A deaminase inhibitors, retest, confirmation, selectivity assay for APOBEC3G inhibitor project, biochemical, single concentration, fluorescence readout (AID 493151).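 Note: plate controls were DMSO wells with A3A for no effect and wells lacking A3A enzyme for full effect.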 To be noted: recombinant A3A, ssDNA deaminase UDG fluorescence assay; at 20 µM; stronger effect = higher value.
Consider `CCN(CC)CCOC(=O)c1cc2cc(COC)ccc2o1`, for which the inhibition is 80.1% (active). Take `O=C(O)CCn1cc(C=C2C(=O)NC(=S)NC2=O)c(-c2cccc(Br)c2)n1`: the inhibition was 52.3% (active).
